For 92 compounds, activity change results are on record in PubChem BioAssay AID743279 (National Center for Advancing Translational Sciences (NCATS), 2014).

In all, about 360,000 compounds went through this assay and about 17,000 (4.7%) were called active. Inconclusive results (about 5%) are left out. Cut-off read from the data, not from the text of the source: active = activity change below about -50%; inconclusive = mostly about -30% to -49%; inactive = weaker than that. The full list was thinned out, with actives kept by preference.
% is set by controls: 0 for no effect and ±100 for the full control effect.

This assay can be described thus: qHTS for Inhibitors of Inflammasome Signaling: IL-1-beta AlphaLISA Primary Screen. The settings on record: THP-1 LPS/ATP IL-1B secretion, 16 h; at 57.5 µM, stronger effect = lower value. A digest of the protocol:
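Secreted IL-1B measured by AlphaLISA bead assay after 16 h compound exposure of THP-1 cells; compounds (final up to 57.5 uM) added 1 h before LPS (250 ng/mL) and ATP (1.25 mM) stimulation; lower signal means less secretion.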
For orientation: qHTS replaces the single test concentration by a dilution series.
Consider `COc1ccc(S(=O)(=O)N2CCCCCC2)cc1C(=O)N(C)Cc1cccc(OC)c1OC`, for which the activity change is -8.59% (inactive). Under `CCOC(=O)CSc1nncc2ccc(OC)c(OC)c12` stands -8.55% (inactive). As for `COc1cccc(CC(=O)Nc2nc(-c3ccc(OC)c(OC)c3)cs2)c1`, the figure is -50.3% (active); as for `CN1CCN(C(=O)c2ccccc2NC(=O)COc2ccccc2Cl)CC1`, 7.63% (inactive). As for `COCC1CCCCN1C(=O)c1cc(COc2ccc(C)c(C)c2)on1` (configuration not stated), the figure is 22.6% (inactive). For the compound `Cc1cc2c3ccccc3[nH]c(=O)n2n1`, the activity change is -25.1% (inactive). As for `CNC(=O)c1csc(-c2ccccc2)n1`, the figure is -4.77% (inactive). As for `Cc1nc2sc3c(c2c(=O)n1NC(=O)CCl)CCCC3`, the figure is -80.7% (active); as for `COC(=O)N(C)C[C@@H]1OCc2cnnn2CCCC(=O)N([C@@H](C)CO)C[C@@H]1C`, 1.38% (inactive). Under `Cc1cc(C)c2c(=O)n3c(nc2c1)C(CC(C)C)NC(=O)c1cc2ccccc2cc1-3` (configuration not stated) stands 24.5% (inactive); under `c1ccc2c(c1)CSc1sccc1C2=C1CCNCC1`, -57.8% (active); under `O=C(COC(=O)c1ccncc1)Nc1ccc2c(c1)OCO2`, 7.7% (inactive).

On to `CCCCNc1nc2c(c(=O)n(C)c(=O)n2C)n1Cc1cccc(OC)c1`, for which the activity change was -59.5% (active). Under `COc1cc(C)c(CN2CCN(C(=O)CCC(=O)c3ccc(C)s3)CC2)cc1OC` stands -4.16% (inactive). Under `CCOC(=O)c1cccc(NC(=O)CN2C(=O)C3CC=CCC3C2=O)c1` (configuration not stated) stands 14.4% (inactive); under `CS(=O)(=O)c1cccc(-c2ccc3nncn3c2)c1`, 11.3% (inactive); under `Cc1cccc(NC(=O)c2ccc([N+](=O)[O-])o2)c1`, -102% (active). Turning to `COc1ccccc1-c1n[nH]nc1C1=CC(=O)CC(C)(C)C1`, the activity change was -12.1% (inactive). As for `COc1cccc(C(=O)Nc2ccc(N3CCN(C(=O)c4ccco4)CC3)cc2)c1`, the figure is -73.8% (active); as for `CC(CCc1ccccc1)NC(=O)c1cnc(Cl)c(Cl)c1` (configuration not stated), 12.3% (inactive). Under `Cn1c(=O)[nH]c(=O)c2c1nc(NCCCn1ccnc1)n2Cc1cccc(Br)c1` stands 58.2% (inactive). Under `CC(C)(C)OC(=O)CNC(=O)c1[nH]cnc1C(=O)N[C@@H](CCCCN)C(=O)OC(C)(C)C` stands -12.6% (inactive).

Take `CCOCCOC(=O)C1=C(C)NC(=O)NC1c1ccc2c(c1)OCO2` (configuration not stated): the activity change is -7.25% (inactive). Under `O=C(c1ccc(Cl)c(S(=O)(=O)N2CCCCCC2)c1)N1CCN(c2ccc(O)cc2)CC1` stands -10.9% (inactive); under `Cc1ccccc1Nc1nc(-c2cccnc2)cs1`, -83.1% (active); under `CC(O)CN(Cc1ccc(Cl)cc1)CC(C)O` (configuration not stated), -2.11% (inactive). As for `O=C(Cc1ccc(Cl)cc1)NC1CCS(=O)(=O)C1` (configuration not stated), the figure is -6.66% (inactive); as for `O=C(OCc1cc(Cl)ccc1OC(F)F)c1cccnc1`, 26% (inactive). As for `CC(C)Sc1nc(N)nc2c1ncn2C1OC(CO)C(O)C1O` (configuration not stated), the figure is 16% (inactive); as for `CCOc1ccc(NC(=O)c2ccc(NC(=O)C3CCCO3)cc2)cc1` (configuration not stated), -7.47% (inactive). `Cc1cccc(C=CC(=O)c2ccc(Cl)cc2)c1`: the activity change is -29.5% (inactive). Under `O=C(Nn1c(SCc2ccc([N+](=O)[O-])cc2)nc2ccccc2c1=O)c1ccc(F)cc1` stands -1.43% (inactive); under `COc1ccc(-n2ncc3c(SCC(=O)NNC(C)=O)ncnc32)cc1`, -3.94% (inactive); under `O=C(CCN1CCCCC1)Nc1ccc(F)c(F)c1`, -0.386% (inactive). As for `Cn1c(-c2ccco2)nc2cc3ccccc3cc21`, the figure is -69.2% (active); as for `O=C(Nc1nnc(C2CC2)s1)c1ccccn1`, 12.6% (inactive); as for `O=C(CN1CCSCC1)N/N=C/c1ccc(F)cc1`, -9.62% (inactive).

For the compound `O=C(NCCc1ccc(F)cc1)c1n[nH]c2ccccc12`, the activity change is 29.4% (inactive). As for `COc1ccc(OC)c(C(=O)c2ccc(Cl)cc2)c1`, the figure is 1.55% (inactive). As to `CCN(CC)CCn1c2c(c(SCC(=O)Nc3ccc(C(C)C)cc3)nc1=O)CCC2`, the activity change is 7.71% (inactive). Under `CCCN(C(=O)COC(=O)CNS(=O)(=O)c1ccc(NC(C)=O)cc1)C1CCS(=O)(=O)C1` (configuration not stated) stands 14.5% (inactive); under `CCC1=C(OC(=O)N(CC)CC)N2C(=O)OC(=NCC3CC3)[C@]2(C)[C@H]2C1=CC[C@H]1C(=O)N(CC(=O)OC)C(=O)[C@H]12`, 25% (inactive). As for `Cc1cc([N+](=O)[O-])c(=O)[nH]c1C`, the figure is 26.9% (inactive); as for `COc1cccc(/C=N/Nc2cc(C)nc(-c3ccccc3O)n2)c1O`, -99.4% (active). As for `CC(=O)Nc1ccc(NC(=O)COC(=O)c2ccccc2C(=O)c2ccccc2)cc1`, the figure is -29.6% (inactive); as for `O=C(CSc1ncn[nH]1)Nc1ccnc2ccccc12`, 11% (inactive).

As to `Cc1nn(-c2ncccn2)c2c1C(=O)CC(C)(C)C2Br` (configuration not stated), the activity change is -64.8% (active). As for `COc1ccc(CNC(=O)CCN2C(=O)c3ccccc3C2=O)cc1`, the figure is -9.34% (inactive); as for `COc1cc(/C=C/C(=O)OCC(=O)c2ccccc2)cc(OC)c1OC`, 18.6% (inactive). As for `CCCCC(O)(CCCC)C(=O)NN(C(=O)CCl)c1ccccc1`, the figure is -78.2% (active); as for `CN(CCc1ccccc1)c1ccc([N+](=O)[O-])cn1`, 25.8% (inactive); as for `COc1ccccc1-n1c(-c2cc(-c3ccco3)[nH]n2)n[nH]c1=S`, 5.01% (inactive). As for `O=C(/C(=N\O)n1cncn1)c1ccc(Br)cc1Br`, the figure is -12.3% (inactive); as for `CN(C)CCOC(=O)C(c1ccccc1)C1(O)CCCC1` (configuration not stated), -8.97% (inactive); as for `Cc1ccc(NC(=O)[C@H](Cc2ccccc2)NC(=O)CC[C@H]2O[C@@H](n3ccc(=O)[nH]c3=O)[C@H](O)[C@@H]2O)cc1C`, 6.2% (inactive). For the compound `O=C(NC(Cc1ccccc1)C(=O)N1CCCC(C(F)(F)F)C1)c1ccccc1` (configuration not stated), the activity change is 1.82% (inactive). As for `COc1ccc(NC(=O)C(=O)NCC(c2ccco2)N2CCc3ccccc3C2)cc1` (configuration not stated), the figure is 5.37% (inactive). As for `C/C(=N\Nc1nc2ccccc2[nH]1)c1cccs1`, the figure is -66.3% (active); as for `CCCOC1CCCN(Cc2cn(C)nc2-c2ccccc2F)C1` (configuration not stated), -7.48% (inactive); as for `CCCOc1ccc(-c2c(C(=O)N/N=C/c3ccco3)nnn2-c2nonc2N)cc1`, 92.5% (inactive). Under `Cc1cccc(C(=O)N2CCN(S(=O)(=O)N3CCCCC3)CC2)c1` stands 0% (inactive); under `COc1ccc(C(=O)C(C)OC(=O)c2cccc(S(=O)(=O)Nc3c(C)n(C)n(-c4ccccc4)c3=O)c2)cc1` (configuration not stated), -73.2% (active).

Take `COc1ccc(OC)c(S(=O)(=O)n2c([N+](=O)[O-])cnc2C)c1`: the activity change was 0.96% (inactive). Under `Cn1c(Nc2cccc(Cl)c2)nc2ccccc21` stands -6.01% (inactive); under `CCc1ccc(NC(=O)CN2CCC(C(=O)c3ccc(OC)cc3)CC2)cc1`, -20.7% (inactive). Under `CCOC(=O)c1nnn(CC(=O)Nc2cccc(F)c2)c1C(=O)OCC` stands -64.5% (active); under `C=C(C)COc1ccc(-c2nc(N)ncc2-c2ccccc2OC)c(O)c1`, -26.4% (inactive); under `O=C(NN=Cc1ccc([N+](=O)[O-])cc1)C1CC1`, -3.03% (inactive). Under `CCCCn1c(N)c(N(CCOC)C(=O)c2cccc(OCc3ccccc3)c2)c(=O)[nH]c1=O` stands -4.76% (inactive). Take `O=C(NCc1ccc(F)cc1)c1cc(C2CCCCN2C(=O)c2cccs2)on1` (configuration not stated): the activity change is -12.4% (inactive). With `CC(C)=CCc1c(O)c(CC=C(C)C)c2occ(-c3ccc(O)cc3)c(=O)c2c1O`, the activity change was -78.8% (active).

`CN1CN(C)c2ccc([N+](=O)[O-])c3cccc1c23`: the activity change was -18.1% (inactive). Turning to `CC(=O)N1c2ccc(S(=O)(=O)N3CCCC(C(=O)NCc4ccc(Cl)cc4)C3)cc2CC1C` (configuration not stated), the activity change was -22.7% (inactive). With `CSCCC(NC(=O)C1CCC(C)CC1)C(=O)NCc1ccco1` (configuration not stated), the activity change is -25.5% (inactive). As for `Cn1c(=O)c2c(nc(SCCNS(=O)(=O)c3ccccc3)n2C)n(C)c1=O`, the figure is 29.8% (inactive); as for `CC(C)C[C@H]1CNC(=S)N1C[C@H]1CCCN1C[C@H](Cc1ccc(O)cc1)N1C[C@H](Cc2ccc(O)cc2)N(CC2CCCCC2)C1=S`, -11.2% (inactive); as for `CCC(O)C1CCN(Cc2cn(-c3ccc(OC)cc3)nc2-c2cccc(F)c2)CC1` (configuration not stated), -60.7% (active).

Turning to `COC(=O)c1sccc1N/N=C(\C)c1ccc(F)c(Cl)c1`, the activity change was 13.1% (inactive). Under `CCN(CC)CCn1c2ccc(Cl)cc2c2nc(C)sc21` stands -29.9% (inactive); under `O=C(c1ccc(OC2CCN(C/C=C/c3ccc(F)cc3)CC2)cc1)N1CCCCC1`, -63.7% (active); under `C=CCNC(=O)/C(=C\c1cccc([N+](=O)[O-])c1)NC(=O)c1ccccc1`, 11.9% (inactive). As for `CCCCCCCN=C(C)c1ccccc1O`, the figure is 19.8% (inactive). Under `O=C(NC1CCCC1)C1c2ccccc2OCC(=O)N1Cc1ccccc1` (configuration not stated) stands 27.8% (inactive).

For `CCOc1ccc2[nH]c(=S)sc2c1`, the activity change was 32.5% (inactive). As for `Cc1cc(Br)cn2c(Cc3ccccc3C(F)(F)F)c(-c3ccc(Cl)cc3)nc12`, the figure is 25.9% (inactive); as for `COc1ccc(Cl)cc1NC(=O)CN(C)C(=O)c1cn(-c2ccccc2)nc1-c1cccs1`, -15.3% (inactive). Regarding `CSc1ccc(CN2CCC2(C)C(=O)Nc2ccc(C)c(O)c2)cc1` (configuration not stated), the activity change was -13.3% (inactive). As for `Cc1cccc(N(C(=O)c2csnn2)C(C(=O)NCc2ccccc2)c2ccncc2)c1` (configuration not stated), the figure is -12.7% (inactive). As for `CC(C)NC(=O)c1ccccc1S(=O)c1ccccc1C#N` (configuration not stated), the figure is -0.788% (inactive). In the case of `COc1ccc(NC(=O)c2ccco2)cc1NC(=O)c1ccc(C#N)cc1F`, the activity change was 52.7% (inactive). As for `CCN(CC)CC1(O)CCN(C(=O)c2ccc(Cl)c(Cl)c2)CC1`, the figure is 12.6% (inactive); as for `NNC(=O)COc1ccc(C2SCCS2)cc1`, 15.3% (inactive).
